# Data from PubChem BioAssay AID1347416 (National Center for Advancing Translational Sciences (NCATS), 2020).
# The campaign covered roughly 4,100 compounds. About 1,600 (39%) were called active. Not shown: some 25% with an inconclusive outcome. Calls follow the shape of the dose curve; as a rule, active = well fitted inhibition curve with a large enough effect; inconclusive = small, poorly fitted or top-dose-only effect; inactive = no such curve, though single readings can be large or run the other way. This is one part of the list. A call without a number means that no potency is given here.
# Assay: qHTS Validation assay for Inhibitors of Plasmodium falciparum Dd2 growth in vitro; also: nearly all actives have a fitted effect of over 70% in size
# Conditions: P. falciparum Dd2 in RBCs, SYBR Green growth, 72 h; series mostly up to 28.7 µM
# In short: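 P. falciparum Dd2-infected red blood cells (2.5% hematocrit, 0.3% parasitemia) grown 72 h at 37 °C under 5% O2 with compounds in a titration, 29 uM to 0.5 nM final. Growth read as SYBR Green-1 fluorescence after ~16 h lysis; artesunate 300 nM as positive control.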
# Potency is read from the fitted curve at half-maximal effect.
row,Compound,Potency
1,COCCn1c(=O)n([C@H]2CCCN(C(=O)CC3CCCCC3)C2)c2ncccc21,inactive
2,COCCCNC(=O)C(NC(=O)c1ccc(OC)cc1)C1CCN(C(=O)c2cccc(OC)c2)CC1 (stereo not given),inactive
3,COc1ccc([C@@]2(C(C)C)ON(c3ccccc3C(F)(F)F)C2=O)cc1,4.22 µM (active)
4,Oc1cc(Nc2ccc(N3CCCCC3)cc2)cc2cccnc12,0.842 µM (active)
5,COC(=O)C1=C(C)N(c2ccc(OC)cc2)C(C)=C(C(=O)OC)C1c1ccccc1,9.44 µM (active)
6,CC(Sc1nc2sccc2c(=O)n1-c1ccccc1)C(N)=O (stereo not given),inactive
7,COc1cc(NC(=O)CSc2nc3nc(C)c(Cc4ccc(C)cc4)c(C)n3n2)cc(OC)c1,inactive
8,CO[C@H]1C(=O)N(C2CCN(S(=O)(=O)c3cccnc3)CC2)[C@H]1c1ccncc1,inactive
9,O=C(NNc1ccnc2cc(Cl)ccc12)C1CCCCC1,7.5 µM (active)
10,O=C(Nc1ccc2c(N3CCCC3)ncnc2c1)c1ccc(Br)cc1,4.73 µM (active)
11,Cn1nccc1C(=O)N1CCC2(CC1)NCCc1c2[nH]c2ccccc12,inactive
12,COc1ccc(-c2csc3ncnc(Cl)c23)cc1,4.22 µM (active)
13,Cc1ccc(NC(=O)C2CCN(S(=O)(=O)c3ccc4[nH]c(=O)ccc4c3)CC2)cc1C,inactive
14,O=C(NC1CCN(c2cnn(CC3CC3)c(=O)c2)CC1)c1ccc2c(c1)OCO2,inactive
15,CCC(O)c1cc2n(n1)CCN(C(=O)CN1CCOc3ccccc3C1)C2 (stereo not given),inactive
16,CCc1ccc(S(=O)(=O)N2CCC(n3cnnc3CC)CC2)cc1,inactive
17,Cc1ccc(-c2csc3nc[nH]c(=O)c23)c(C)c1,inactive
18,COc1ccccc1N1CCN([C@H]2[C@@H]3OC[C@@H](O3)[C@@H](NCc3ccc(-c4ccccc4)cc3)[C@@H]2O)CC1,15 µM (active)
19,O=C(NC(c1ccccc1)c1cc(Cl)c2cccnc2c1O)c1cccnc1 (stereo not given),7.5 µM (active)
20,O=C(Nc1ccc([C@@H](O)[C@H]2COCC(=O)N2Cc2ccc(F)cc2)cc1)c1ccc2c(c1)OCO2,inactive

row,Compound,Potency
1,CCOCc1cnc(C)nc1NCC(=O)c1c(C)[nH]c2cc(C)ccc12,4.22 µM (active)
2,CC1=C[C@@H](CN2CCN(c3ncccn3)CC2)[C@H](C(C)C)C[C@H]1Cc1nnc(COc2ccc(F)cc2)o1,0.75 µM (active)
3,COc1cc2c(C(=O)N3CCN(c4cc(Cl)ccc4C)CC3)cn(CC(C)C)c(=O)c2cc1OC,15 µM (active)
4,CCCc1cc(=O)oc2cc(C)cc(OCC(=O)NC3CC3)c12,4.73 µM (active)
5,CC(=O)N1CCN([C@H]2[C@@H]3OC[C@@H](O3)[C@@H](NC(=O)Nc3ccccc3)[C@@H]2O)CC1,inactive
6,Cc1nn(-c2ccccc2)c2c1C(c1cccnc1)N1C=C(S(=O)(=O)N3CCCCC3)C=CC1=N2 (stereo not given),15 µM (active)
7,COc1cc(-c2nc(-c3ccccc3)c(-c3ccc(Br)cc3)[nH]2)cc(OC)c1O,2.11 µM (active)
8,CCOC(=O)C1=C(C)N=c2s/c(=C\c3ccc(OCC(=O)O)cc3)c(=O)n2C1c1ccccc1OC (stereo not given),inactive
9,COc1ccc(C2Sc3ccccc3NC3=C2C(=O)c2ccccc23)c(OC)c1OC (stereo not given),0.75 µM (active)
10,O=C1c2c(nc(CNCc3cccc(F)c3)n2Cc2ccccc2)NCCN1Cc1cccc(Cl)c1,inactive
11,Cc1cccc(Nc2nc(NCc3ccco3)c3ccccc3n2)c1,4.73 µM (active)
12,COCC(=O)N[C@@H]1CN(C(=O)Cc2cccc(OC)c2)CC[C@@H]1c1nc(C)no1,inactive
13,Cc1cc(Cl)ccc1-c1ccc(CNC2CN(C(=O)OC(C)(C)C)C2)cc1,inactive
14,COc1ccc(-c2noc([C@@H]3C[C@H](NS(=O)(=O)c4ccc(OC)cc4)CN3C)n2)cc1,inactive
15,Cc1nn(CCCC(=O)Nc2ccccc2C(F)(F)F)c(=O)c2nn(-c3ccccc3)c(C)c12,inactive
16,Cc1ccc2[nH]c(C(=O)Nc3ccc(F)cc3)cc2c1,inactive
17,COc1ccc(S(=O)(=O)N2CCC(Oc3ncccc3C(=O)N3CCOCC3)C2)cc1 (stereo not given),inactive
18,COc1cc(C)cc(CN2CCC(Cc3ccccc3)CC2)c1O,0.75 µM (active)
19,CNC(=O)[C@@H]1C[C@@H](n2cc(CN(C)C(=O)c3cc(F)ccc3Cl)nn2)CN1,inactive
20,CC1(C)C(=O)N(Cc2ccccc2)[C@H]2CN(CC3CCOCC3)C[C@@H]2[S+]1(=O)[O-],inactive

row,Compound,Potency
1,CCN1CCCC(c2nc3ccc(F)cc3c(=O)[nH]2)C1 (stereo not given),inactive
2,CCOCCOC1CCN(S(=O)(=O)c2c(C)noc2C)CC1,inactive
3,CCOc1ccc(-c2nonc2NC(=O)c2ccc(C)cc2)cc1OCC,1.68 µM (active)
4,CC(C)n1nc(OC(C)(C)C(=O)NCC2CCOCC2)c2cc(CN3CCOCC3)ccc21,inactive
5,CCOC(=O)c1sc(NC(=O)C(C)Sc2nc(-c3ccccc3)cc(C(F)(F)F)n2)c(C(=O)OC)c1C (stereo not given),2.37 µM (active)
6,COc1ccc(-c2nnc([C@H]3CCN(c4ncccn4)C3)o2)cc1,inactive
7,COc1ccc(C(=O)NCCn2ccn3nc(-c4cc(C)ccc4C)cc3c2=O)cc1OC,inactive
8,O=C(Nc1cc(C(F)(F)F)cc(C(F)(F)F)c1)Nc1cnn(-c2ccc([N+](=O)[O-])cc2)c1C(F)(F)F,6.68 µM (active)
9,CC(C)c1ccc(CC(=O)N2CCCc3ncc(C(=O)Nc4cccnc4)cc32)cc1,0.863 µM (active)
10,Cc1ccc(C)c(-c2cc3c(=O)n(CCNC(=O)c4ccncc4)ccn3n2)c1,inactive
11,CC(Oc1ccc(Br)cc1)c1nc2c3ccccc3nc(=S)n2[nH]1 (stereo not given),inactive
12,O=C(N[C@H]1C[C@H]2C(=O)NC[C@@H](CCC(=O)N3CCN(c4ccccc4)CC3)N2C1)C1CC1,inactive
13,CCC(C)(C)n1nnnc1C(c1cc2cccc(C)c2[nH]c1=O)N1CCN(C(=O)c2ccco2)CC1 (stereo not given),6.68 µM (active)
14,O=c1c2cc3c(cc2nc2sc(Nc4ccc(F)cc4F)nn12)OCO3,inactive
15,O=C(c1ccsc1)N1CCCCCC1c1nc(-c2cccnc2)no1 (stereo not given),inactive
16,CCCOC(=O)c1c(NC(=O)C(C)Sc2nc(-c3ccccc3)cc(C(F)(F)F)n2)sc(C(=O)N(C)C)c1C (stereo not given),1.68 µM (active)
17,CCc1cc(=O)oc2cc(C)cc(OCC(=O)C(C)(C)C)c12,11.9 µM (active)
18,NS(=O)(=O)c1ccc(N/N=C/c2cn(-c3ccccc3)nc2-c2cccs2)cc1,0.335 µM (active)
19,Cc1cc(Nc2ccc(C(C)C)cc2)n2ncnc2n1,4.22 µM (active)
20,CC(C)Oc1ccc(C(CCNCc2ccc(O)cc2)c2ccccc2)cc1 (stereo not given),0.668 µM (active)
